Our source for the sensor-assay potency score (higher = more potent) values is the OligoGym collection.
Note: reference of the scale not given here.

The target in the test is MTOR. Description: pooled miR-30 sensor sort-seq; sequence = guide strand. The following applies: shRNA.
With TTTGATGAGCAGCTCAACTTGC, the sensor-assay potency score (higher = more potent) turned out to be 0.357.
Next, TAGCATTGGTCAACATTCTTGT: 0.089; TATCCCTTGACAATTCTGCAGA: -0.562; TTGGGTCTCATCATTAACCAGG: -0.739.
Next, TTCTCTGGAAACTTCTCTCGGG: -0.303; TTTTGGGGAAACATATTGCAGC: -1.1.
With TTACTATGTTTCACTGTCCTGG, the sensor-assay potency score (higher = more potent) was -0.25.
Next, TTTAGTTGAGTATTTGTTCTGC: 0.462; TTCTTCTCCCTGTAGTCCCGGA: -0.437.
The sequence TATATTCTTCAACAGCAGCTAG registered a sensor-assay potency score (higher = more potent) of -0.667.
Next, TTAGAAGGAAAACAAACTCATG: -1.25.
For ATAGCATTGGTCAACATTCTTG, the sensor-assay potency score (higher = more potent) was -0.775.
Sequence TCTCTGGAAACTTCTCTCGGGT came in with a sensor-assay potency score (higher = more potent) of -0.556.
Next, TTTGTGTCCATCAGCCTCCAGT: -0.591; TTGACCACTGAAAACATCCCAG: 0.0557.
Next, TAGGAATCCGTCCTCGTTCGGG: -0.165; TTAGAAGCCACTGTCAGTGGGT: 0.584; TTTGGTATTTGTGTCCATCAGC: -0.533.
The same measure for TATAATTGGTTCTTCGGTCAAA: -0.45; for TTGTTGGCTGCATTGTGCCGGG: -0.403; for TAAATCTCGACCATAGGCCTGA: 0.425.
As to TTATTCTGATACAACATGGTGT, the sensor-assay potency score (higher = more potent) is 0.00722.
TTGAGTATTTGTTCTGCTCATA yielded a sensor-assay potency score (higher = more potent) of -0.623.
As to TTTCATGGGATGTCGCTTGTTT, the sensor-assay potency score (higher = more potent) came to 0.0185.
